Shown are actives, neighbours in structure and some others; about 2.7% of the full set was active somewhere.
KDM5B inh: blocks human KDM5B histone demethylase activity. Q9UGL1. KDM5B demethylase, FDH-coupled NADH fluorescence (FDH is formaldehyde dehydrogenase). Potency, µM (highest dose often 57.7 µM), hits mostly inhibitors. hit rate 2.6% among 220,000; active = well fitted inhibition curve with a large enough effect; inconclusive = small, poorly fitted or top-dose-only effect; inactive = no such curve, though single readings can be large or run the other way; also: potency is read from the fitted curve at half-maximal effect; 0% is about no effect; nearly all actives have a fitted effect of over 70% in size
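Inhibition is measured as reduced NADH fluorescence generation from FDH coupling to formaldehyde release. Truncated KDM5BΔAP at 200 nM final acts on H3K4me3 peptide (12.5 µM in substrate mix) in pH 7.5 HEPES buffer with Tween-20, 30 min, room temperature.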
IP6K1 inhibitor: blocks human inositol hexakisphosphate kinase 1. Q92551. activity change, % (series mostly up to about 58 µM). IP6K1 kinase, ADP-Glo luminescence, 2 h; stronger effect = lower value. hit rate 0.81% among 140,000; in the data active = activity change below about -25%; also: % is scaled to controls: 0 for no effect and ±100 for the full control effect
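ADP-Glo luminescence measures ADP made by human IP6K1 during a 2 h RT reaction with ATP/IP6 (mix at 1.3 mM/130 uM); top library doses 57.5 and 19.1 uM final.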
The depositor's hits bear a star; i = inactive; ? = inconclusive; / = not tested or not shown.

SMILES	KDM5B inh	IP6K1 inhibitor
COc1cc(F)ccc1-c1nc(N2CCOCC2)cc2c1CN(c1ccccc1)C2=O	10µM*	4
O=C(NCc1cccs1)c1ccc2nc(-c3ccccn3)oc2c1	/	12
Cc1noc(C)c1[S+](=O)([O-])NC1CCN(c2ccc3nnc(-c4ccccc4)n3n2)CC1	/	-14
CCOC(=O)[C@@H]1CN([S+](=O)([O-])c2ccc(C(C)=O)cc2)[C@H]2c3ccc(OC)cc3O[C@@H]12	/	19
COc1ccc(-c2cc(C(=O)N3CCCC3)ccn2)cc1F	28µM*	25
COc1ccccc1CNC(=O)c1cc2c(s1)-c1ccccc1OC2	?	13
COc1cccc(CNC(=O)N[C@@H]2CN(Cc3ccncc3)C[C@H]2CN(C)C)c1	?	25
COc1cc2c(cc1OC)C(C[C@H]1CN(C(=O)C(C)(C)C)CC[C@H]1CC(=O)O)=NCC2	i	5
Cc1ccsc1C(=O)N1CCc2c(nc3cc[nH]n3c2=O)C1	32µM*	24
CC(Cn1cccn1)Nc1ccc(-c2nc(COc3ccccc3)no2)cn1 (configuration not stated)	?	5
O=S1(=O)CCN(Cc2c(F)cccc2F)c2c(F)nc(N3CCOCC3)c(F)c21	i	/
COc1cccc(CNC(=O)N[C@@H]2CN(c3ncccn3)C[C@H]2CN(C)C)c1	28µM*	24
Cc1noc2c(-c3ccc4c(ccn4C)c3)cc(-c3cccnc3)nc12	32µM*	4
CCOC(=O)c1cc2c(=O)n3ccccc3nc2n(Cc2ccco2)c1=NC(=O)c1c(F)cccc1Cl	?	-60*
Cc1ccc(-c2ccc3nnc(CNC(=O)Cc4cccc(F)c4)n3n2)cc1	?	-9
COc1ccc(NC(=O)CCc2c(C)c3ccc(OC)c(C)c3oc2=O)c(OC)c1	i	/
Cc1ccc2[nH]c(=O)cc(C(=O)N3CCOC(CCCC(C)C)C3)c2c1 (configuration not stated)	28µM*	9
Cc1cc(-c2cc(-c3cccs3)nc3c(C)noc23)ccn1	28µM*	-15
c1ccc(-c2c(-c3ccccc3)n(-c3ccccc3)c3ccccc23)cc1	i	/
COc1ccccc1/C=C1\Oc2cc(OS(C)(=O)=O)ccc2C1=O	i	/
CN(Cc1ccc(Br)cc1)C(=O)c1ccc(NS(C)(=O)=O)cc1	i	/
O=C(NCc1ccc(C(F)(F)F)cc1)[C@@H]1Cc2nc[nH]c2CN1Cc1ccc([N+](=O)[O-])cc1	i	21
Cn1c(=O)[nH]c(=O)c2c1nc(SCc1ccc(F)cc1)n2Cc1ccccc1	i	/
COc1ccc(-c2ccc3nnc(CNC(=O)c4ccc(C)cc4C)n3n2)cc1	28µM*	7
Cc1cn2nc(C(=O)Nc3ccc(F)cc3C)cc2c(N2CCSCC2)n1	25µM*	0
SMILES	KDM5B inh	IP6K1 inhibitor
O=c1ncn(Cc2ccccc2)c2ccc(-c3cccnc3)nc12	i	1
COc1ccc(CCNC(=O)c2sc(NCC(C)C)nc2C)cc1	i	/
O=C(N[C@H]1CO[C@H]2[C@@H]1OC[C@@H]2Nc1nccc(-c2ccco2)n1)c1ccco1	40µM*	14
COc1cccc(CC(=O)N2CCCN(Cc3ccncc3)C(c3ccccc3)CC(=O)NCC2)c1 (configuration not stated)	i	11
Cc1ccc(C(=O)NCc2nnc3c(-c4nc(C5CC5)no4)cccn23)cc1C	10µM*	6
CC(=O)N1CCC(C(=O)N2CCCC(c3nc4ccncc4[nH]3)C2)CC1 (configuration not stated)	/	5
CN1CC2(CCCN(CC3CC3)C2)c2cc(C(=O)NCCc3ccccn3)ccc21 (configuration not stated)	40µM*	2
CCOC(=O)[C@@H]1[C@@H](OC(N)=O)C(=O)N(C(C)C)C12CCN(C(=O)Cc1ccc(OC)cc1)CC2	/	4
Cc1nn(-c2ccccc2)c2c1C(C)N(CC1CN(C(=O)c3ccc(Cl)cc3)C1)C2=O (configuration not stated)	/	9
Cc1cc(C)cc(NC(=O)CC(=O)N2CCN(C)C3(CCN(C)CC3)C2)c1	i	1
COc1ccccc1-c1[nH]nc2ncc(-c3cccc(O)c3)nc12	35µM*	-5
CCN1CCN(c2ccc(-c3cccc(N)c3)nn2)CC1	i	-17
COc1ccc(-c2cccc(C(=O)N3CCC(NC(=O)c4ccccc4OC)CC3)c2)nn1	/	-4
COc1cccc(-c2nc3cc4c(cc3cc2CN2CCOCC2)OCO4)c1OC	i	7
Cn1ccc2c(C(=O)NCc3cccnc3)nc(-c3ccccc3)cc21	32µM*	-3
Cc1ccc2nc(C)cc(C(=O)OCC(=O)c3ccc(C)c([N+](=O)[O-])c3)c2c1	i	/
O=C(CCn1c2c(c3ccccc31)CCCC2)N1CCc2nc3cc[nH]n3c(=O)c2C1	i	6
CN1CCN(C(=O)CN(Cc2ccc(Cl)cc2Cl)S(=O)(=O)c2ccccc2)CC1	i	/
O=C(c1ccncc1)N1CC2CCC(C1)N2Cc1ccc(-c2ccsc2)cc1	i	-18
COc1ccccc1-c1nc2cnccn2c1NCCC(=O)Nc1cc(F)ccc1F	28µM*	30
CN(C)C(=S)N(C)C	i	/
CCCOC(=O)C(C#N)c1nc2ccccc2nc1Cl (configuration not stated)	i	/
Cc1cc(C(=O)Nc2cccc(-c3nc4ccccc4o3)c2)ccc1[N+](=O)[O-]	i	/
COc1ccc(NC(=O)c2cnc3c(c2)N(C(=O)CCc2ccccc2)CCC3)cn1	i	12
CNC(=O)c1cc(C2CC2)nc2onc(C3CCN(C(=O)c4ccccc4OC)C3)c12 (configuration not stated)	/	2
SMILES	KDM5B inh	IP6K1 inhibitor
Fc1cccc(-c2cnc(Nc3ccc(N4CCOCC4)cc3)c3c2CCO3)c1	32µM*	-13
Cc1nn2c(c1-c1ccccc1C(C)C)N(CCC(C)C)CCC2	18µM*	-2
O=C(c1ccccc1F)N1CCN(Cc2ccccc2-c2ccccc2F)CC1	/	-1
COc1ccc(Nc2ncc(-c3ccccc3OC)c3c2OCC3)cn1	35µM*	-10
CN(C)S(=O)(=O)c1ccc(Cl)c(NC(=O)COC(=O)c2nn(C)c(=O)c3ccccc23)c1	i	/
CCOC(=O)c1ccc(NC(=O)CN(c2ccccc2Cl)S(C)(=O)=O)cc1	i	/
CC(C)NC(=O)c1cc(-c2ccc(Cl)cc2Cl)nc2c1cnn2C	89µM*	-4
COCc1nc2nc(-c3ccccc3)c(-c3ccccc3OC)cc2n1C	?	5
O=C(Nc1cccn2cnnc12)c1ccc(S(=O)(=O)NCCO)cc1	28µM*	-5
CC(CCc1ccco1)NC(=O)CCc1nnc2ccc(N3CCOCC3)nn12 (configuration not stated)	i	/
CCOC(=O)N1CCN(Cc2nc3cc(NC(C)=O)ccc3n2C(C)C)CC1	?	-10
CCOC(=O)C1CCC(CNC(=O)N2CCCC2c2cccc(C)c2)CC1 (configuration not stated)	i	/
Cc1cc(C)c(CNC(=O)c2cc(-c3ccc(CN4CCOCC4)cc3)cc3c2cnn3C2CCCC2)c(=O)[nH]1	/	-12
COc1ccc(-c2cc3c(=O)n(CCNC(=O)c4ccc(N(C)C)cc4)ccn3n2)cc1	25µM*	-9
COc1ccc(C(=O)NC2CCN(c3nc4ncccc4o3)CC2)cc1	22µM*	-10
N#Cc1nc(-c2ccc(S(=O)(=O)N3CCOCC3)cc2)oc1NCCc1ccccc1	i	/
